Reference: PubChem BioAssay (NCI)
Compounds without any hit were thinned out: in the full panel of roughly 79,000, 15% have a hit. Active and inactive are the calls of the source. No stated cut-off is given here; in the data, active means growth inhibition above about 70%; inactive means the rest.

Key:
[1] = NCI Yeast Anticancer Drug Screen. Data for the rad52 strain (AID 147);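 further: 0% = growth of vehicle-treated control cultures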; settings: S. cerevisiae rad52 mutant growth inhibition, active compounds read high
Outline: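 Measured: yeast growth inhibition. System: strain with a defined DNA damage repair alteration. Reference: vehicle-treated control cultures.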

[2] = NCI Yeast Anticancer Drug Screen. Data for the wt1 strain (AID 149);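 further: 0% = growth of vehicle-treated wt1 cultures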; settings: S. cerevisiae wt1 strain (SPY 50644) growth inhibition, active compounds read high
Outline: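 Measured: growth of wt1 yeast under compound versus vehicle treatment, reported as inhibition.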

[3] = NCI Yeast Anticancer Drug Screen. Data for the rad50EPP+ strain (AID 151);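 further: 0% = growth of vehicle-treated control cultures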; settings: S. cerevisiae rad50 mutant strain, active compounds read high
Outline: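 One strain with a rad50 alteration (rad50EPP+) was compound-treated, its growth then compared to that of vehicle controls.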

[4] = NCI Yeast Anticancer Drug Screen. Data for the mgt1 strain (AID 153); settings: S. cerevisiae mgt1 mutant growth inhibition, active compounds read high
Outline: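 After exposure of the mgt1 yeast mutant to compound, growth was measured and reported as inhibition compared with vehicle controls.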

[5] = NCI Yeast Anticancer Drug Screen. Data for the rad50 strain (AID 155);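 further: 0% = growth of vehicle-only cultures of the same strain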; settings: S. cerevisiae rad50 strain growth inhibition, active compounds read high
Outline: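 Growth of the mutant yeast was measured after compound exposure and referenced to vehicle-treated cultures.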

[6] = NCI Yeast Anticancer Drug Screen. Data for the mec2-1 strain (AID 157); settings: S. cerevisiae mec2-1 strain, active compounds read high
Outline: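 Test agents were screened against the mec2-1 yeast strain, with defined DNA repair or cell cycle alteration. Growth was scored as inhibition against vehicle-only controls.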

[7] = NCI Yeast Anticancer Drug Screen. Data for the rad14 strain (AID 159);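 further: 0% = growth of vehicle-treated control cultures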; settings: S. cerevisiae rad14 strain growth inhibition, active compounds read high
Outline: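 Here, inhibition of yeast growth was measured after compound exposure, using a strain with a genetic defect in DNA damage repair and vehicle-treated cultures as the reference.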

[8] = NCI Yeast Anticancer Drug Screen. Data for the sgs1 mgt1 strain (AID 161);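 further: 0% = growth of cultures given vehicle only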; settings: S. cerevisiae sgs1 mgt1 strain, active compounds read high
Outline: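 Genetically altered yeast, compound exposure, growth inhibition relative to vehicle.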

[9] = NCI Yeast Anticancer Drug Screen. Data for the CLN2oe strain (AID 163);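 further: 0% = growth of vehicle-only control cultures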; settings: S. cerevisiae CLN2oe strain, active compounds read high
Outline: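 Here, growth inhibition in a cell-cycle-altered yeast strain after compound exposure was quantified against vehicle control growth.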

[10] = NCI Yeast Anticancer Drug Screen. Data for the cln2 rad14 strain (AID 165);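 further: 0% = growth equal to vehicle treated cultures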; settings: S. cerevisiae cln2 rad14 strain, active compounds read high
Outline: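 Growth of compound-exposed yeast (cln2 rad14 genotype) measured and expressed as inhibition relative to vehicle.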

[11] = NCI Yeast Anticancer Drug Screen. Data for the bub3 strain (AID 167); settings: S. cerevisiae bub3 mutant strain, active compounds read high
Outline: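 Whole-cell yeast assay. The mutant strain was incubated with compounds, and growth inhibition was determined by comparison with vehicle-treated cells.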

[12] = NCI Yeast Anticancer Drug Screen. Data for the wt2 strain (AID 169);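 further: 0% = growth of vehicle-treated yeast cultures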; settings: S. cerevisiae wt2 strain growth inhibition, active compounds read high
Outline: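 Genetically defined yeast strains from a DNA-repair/cell-cycle panel were used. Compound-exposed yeast growth was measured, and the inhibition was calculated relative to vehicle treatment.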

[13] = NCI Yeast Anticancer Drug Screen. Data for the mlh1 strain (AID 171);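 further: 0% = growth of vehicle-treated control cultures of the same strain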; settings: S. cerevisiae mlh1 strain growth inhibition, active compounds read high
Outline: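 Here the genetically defined yeast mutant is grown with each compound, and the extent to which its growth falls below that of vehicle-exposed cells is reported.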

[14] = NCI Yeast Anticancer Drug Screen. Data for the sgs1 strain (AID 173);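 further: 0% = growth of vehicle-only control cultures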; settings: S. cerevisiae sgs1 mutant, active compounds read high
Outline: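 Relative growth inhibition, referenced to vehicle, was determined in a yeast strain with a defined alteration affecting DNA damage repair or cell cycle control after compound exposure.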

[15] = NCI Yeast Anticancer Drug Screen. Data for the mlh1 rad18 strain (AID 175); settings: S. cerevisiae mlh1 rad18 strain growth inhibition, active compounds read high
Outline: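 In this whole-cell yeast screen, a strain with altered DNA damage repair is challenged with compound, and its growth is measured against matched vehicle-treated controls.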

[16] = NCI Yeast Anticancer Drug Screen. Data for the rad18 strain (AID 177); settings: S. cerevisiae rad18 mutant growth inhibition, active compounds read high
Outline: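 Screen uses a yeast strain with a defined lesion in DNA damage repair; compound effect is read as loss of growth compared to untreated vehicle cultures.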

[17] = at 5.0 µM (retest, dose inferred, filed as 0.5)
[18] = at 50.0 µM (retest, dose inferred, filed as 5.0)

Measured: growth inhibition

CC1=C(C)C(=O)C2=C(OCCO2)C1=O
inactive: [1]; at 1.2 µM -6% | [1]; at 3.7 µM -8% | [1]; at 11.0 µM 1% | [1]; at 33.0 µM 23% | [2]; at 1.2 µM -4% | [2]; at 3.7 µM -5% | [2]; at 11.0 µM -5% | [2]; at 33.0 µM -4% | [2]; at 100.0 µM 17% | [3]; at 1.2 µM -3% | [3]; at 3.7 µM -3% | [3]; at 11.0 µM 5% | [3]; at 33.0 µM 10% | [3]; at 100.0 µM 46% | [4]; at 1.2 µM -8% | [4]; at 3.7 µM -2% | [4]; at 11.0 µM -2% | [4]; at 33.0 µM 3% | [4]; at 100.0 µM 43% | [5]; at 1.2 µM -3% | [5]; at 3.7 µM 0% | [5]; [17] -23% | [5]; at 11.0 µM 7% | [5]; at 33.0 µM 33% | [5]; at 50.0 µM 1% | [6]; at 1.2 µM -3% | [6]; at 3.7 µM -3% | [6]; [17] -8% | [6]; at 11.0 µM -5% | [6]; at 33.0 µM -1% | [6]; [18] 24% | [6]; at 50.0 µM -3.25% | [6]; at 100.0 µM 20% | [7]; at 1.2 µM -1% | [7]; at 3.7 µM -1% | [7]; at 11.0 µM 4% | [7]; at 33.0 µM 17% | [8]; [17] -10% | [8]; [18] 21% | [8]; at 50.0 µM 29.8% | [9]; at 1.2 µM 0% | [9]; at 3.7 µM -4% | [9]; at 11.0 µM 3% | [9]; at 33.0 µM 15% | [9]; at 100.0 µM 27% | [10]; [17] 3% | [10]; [18] 29% | [10]; at 50.0 µM 3.35% | [11]; at 1.2 µM 0% | [11]; at 3.7 µM 2% | [11]; [17] -22% | [11]; at 11.0 µM 9% | [11]; at 33.0 µM 18% | [11]; [18] 35% | [11]; at 50.0 µM 59.4% | [11]; at 100.0 µM 48% | [12]; at 1.2 µM -9% | [12]; at 3.7 µM -12% | [12]; at 11.0 µM -2% | [12]; at 33.0 µM -13% | [12]; at 100.0 µM -5% | [13]; at 1.2 µM -4% | [13]; at 3.7 µM -3% | [13]; at 11.0 µM 3% | [13]; at 33.0 µM 14% | [13]; at 100.0 µM 54% | [14]; at 1.2 µM -22% | [14]; at 3.7 µM 23% | [14]; at 11.0 µM -14% | [14]; at 33.0 µM 26% | [15]; [17] 4% | [15]; [18] 50% | [15]; at 50.0 µM 26% | [16]; at 1.2 µM -5% | [16]; at 3.7 µM -5% | [16]; at 11.0 µM -4% | [16]; at 33.0 µM 6% | [16]; at 100.0 µM 54%
active: [1]; at 100.0 µM 82% | [5]; [18] 87% | [5]; at 100.0 µM 88% | [7]; at 100.0 µM 71% | [14]; at 100.0 µM 88%

O=C1C(/C=C/c2ccc(Cl)cc2)=NNC2N1N=C1NC(=O)C3(NN12)c1ccccc1-c1ccccc13 (stereo unspecified)
inactive: [1]; at 1.2 µM -2% | [1]; at 3.7 µM -2% | [1]; at 11.0 µM -1% | [1]; at 33.0 µM -3% | [1]; at 100.0 µM 10% | [2]; at 1.2 µM 1% | [2]; at 3.7 µM 2% | [2]; at 11.0 µM 1% | [2]; at 33.0 µM 2% | [2]; at 100.0 µM 6% | [3]; at 1.2 µM -1% | [3]; at 3.7 µM -3% | [3]; at 11.0 µM 1% | [3]; at 33.0 µM 0% | [3]; at 100.0 µM 10% | [4]; at 1.2 µM -2% | [4]; at 3.7 µM -2% | [4]; at 11.0 µM -2% | [4]; at 33.0 µM -13% | [4]; at 100.0 µM 4% | [5]; at 1.2 µM -7% | [5]; at 3.7 µM -15% | [5]; [17] -10% | [5]; at 11.0 µM -21% | [5]; at 33.0 µM -1% | [5]; [18] 22% | [5]; at 100.0 µM 12% | [6]; at 1.2 µM 0% | [6]; at 3.7 µM 1% | [6]; [17] -10% | [6]; at 11.0 µM 0% | [6]; at 33.0 µM 5% | [6]; [18] 25% | [6]; at 100.0 µM 9% | [7]; at 1.2 µM -1% | [7]; at 3.7 µM -2% | [7]; at 11.0 µM -1% | [7]; at 33.0 µM 0% | [7]; at 100.0 µM 5% | [8]; [17] -4% | [8]; [18] 22% | [9]; at 1.2 µM -3% | [9]; at 3.7 µM -3% | [9]; at 11.0 µM 1% | [9]; at 33.0 µM 9% | [9]; at 100.0 µM 14% | [10]; [17] 18% | [10]; [18] 32% | [10]; at 50.0 µM 62.9% | [11]; at 1.2 µM -2% | [11]; at 3.7 µM 1% | [11]; [17] -19% | [11]; at 11.0 µM 0% | [11]; at 33.0 µM -2% | [11]; [18] -12% | [11]; at 100.0 µM 1% | [12]; at 1.2 µM -2% | [12]; at 3.7 µM -2% | [12]; at 11.0 µM -2% | [12]; at 33.0 µM 1% | [12]; at 100.0 µM 4% | [13]; at 1.2 µM 0% | [13]; at 3.7 µM 0% | [13]; at 11.0 µM 1% | [13]; at 33.0 µM 2% | [13]; at 100.0 µM 4% | [14]; at 1.2 µM -1% | [14]; at 3.7 µM 0% | [14]; at 11.0 µM -1% | [14]; at 33.0 µM 1% | [14]; at 100.0 µM 3% | [15]; [17] -34% | [15]; [18] 62% | [16]; at 1.2 µM -3% | [16]; at 3.7 µM -1% | [16]; at 11.0 µM -1% | [16]; at 33.0 µM 0% | [16]; at 100.0 µM 17%
active: [5]; at 50.0 µM 83.3% | [6]; at 50.0 µM 76.2% | [8]; at 50.0 µM 73.5% | [11]; at 50.0 µM 87.2% | [15]; at 50.0 µM 87.7%
